This is one part of a sample in which hits are shown more often than they occur.
Tg IFNy HTS = T. gondii growth inhibition with IFN-gamma, primary screen, cell-based; Toxoplasma gondii growth in IFN-gamma-treated host cells; stronger effect = lower value; activity change, negative = inhibition, % (concentration not given with the values); 3.8% of 69,000 active; in the data active means activity change below about -70%, passing the limit was not always enough;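 further: host cells are HeLa cells infected with Toxoplasma gondii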
A number is an active result; ! = not confirmed by another sample.

What do the screens show for `CCOc1ccc2nc(SCC(=O)c3ccc4c(c3)OCCO4)c(C#N)cc2c1`?
Tg IFNy HTS: inactive

What do the screens show for `Cc1sc(NC(=O)CCn2cnc3ccccc3c2=O)nc1-c1cccc(Cl)c1`?
Tg IFNy HTS: inactive

What do the screens show for `Cc1cc(C)cc(NC(=O)c2nc(Nc3ccccc3)c3ccccc3n2)c1`?
Tg IFNy HTS: inactive

How did Cc1ccc(C(=O)NCCSCc2ccccc2Cl)cc1 do in these assays?
Tg IFNy HTS: inactive

Results for Cc1nc(SCC(=O)c2cc3c(ccc4ccccc43)oc2=O)c(C#N)c(C)c1C ?
Tg IFNy HTS: inactive

What do the screens show for `Cc1cccc(C(=O)Nc2nc(-c3ccccc3)c(-c3ccccc3)s2)c1`?
Tg IFNy HTS: -72

How did Cc1nc(-c2ccccn2)nc(SCC(=O)N2CCOCC2)c1Cl do in these assays?
Tg IFNy HTS: inactive

Results for Cc1cc2oc(=O)cc(C)c2cc1NC(=O)c1sc(C(C)C)nc1C ?
Tg IFNy HTS: inactive

What do the screens show for `O=C(Cn1ncc2c(N3CCCCCC3)ncnc21)NCc1ccc(F)cc1`?
Tg IFNy HTS: -99

How did COc1cccc(CN(C)Cc2cc3ccc(F)cc3[nH]c2=O)c1 do in these assays?
Tg IFNy HTS: inactive

Results for CC(O)c1ccc(-c2ccc(C(N)=O)cc2)cc1 (centres undefined) ?
Tg IFNy HTS: inactive

How did Cc1ccc2cc(C3(O)CCN(C(=O)CCCn4cncn4)CC3)ccc2n1 do in these assays?
Tg IFNy HTS: inactive

What do the screens show for `O=C(COc1ccccc1)N1CCc2c([nH]c3ccccc23)C1c1ccc(Cl)cc1` (centres undefined)?
Tg IFNy HTS: inactive

Results for CCN1c2ccccc2-n2cccc2C12CCN(C(=O)Nc1ccccc1C(F)(F)F)CC2 ?
Tg IFNy HTS: inactive

How did CC(=O)N1CCC2(CC1)OC(=O)C(C)=C2C(=O)NCCCN1CCCCC1 do in these assays?
Tg IFNy HTS: inactive

Results for COC(=O)CCC(=O)N1CCc2c([nH]c3ccccc23)C1c1ccc(SC)cc1 (centres undefined) ?
Tg IFNy HTS: inactive

What do the screens show for `O=C(Nc1ccc(-c2nc(-c3ccccc3)co2)cc1)c1ccccc1F`?
Tg IFNy HTS: inactive

Results for COc1ccc(-c2nc3c(s2)CN(C(=O)Nc2ccc(C)c(C)c2)CC3)cc1 ?
Tg IFNy HTS: -94.8

How did COCCN1C[C@H]2COC[C@@H](C(=O)N3CCCO3)[C@H]2C1 do in these assays?
Tg IFNy HTS: inactive

What do the screens show for `COc1cccc(CN2Cc3ccccc3N(CC(=O)NCC3(N4CCOCC4)CCCC3)C2=O)c1`?
Tg IFNy HTS: inactive

Results for Cc1cccc(-c2nc(Cn3c(=O)c4c(C)cc(C)nc4n(C)c3=O)c(C)o2)c1 ?
Tg IFNy HTS: inactive

How did Cc1cnc(CN(C)C(=O)CN(c2cccc(F)c2)S(C)(=O)=O)[nH]1 do in these assays?
Tg IFNy HTS: inactive

How did CSc1cccc(NC(=O)CN2CCC3(CC2)N=C(c2cccc(F)c2)C(=O)N3)c1 do in these assays?
Tg IFNy HTS: inactive

Results for COc1cccc2c1C(=O)c1c(O)c3c(c(O)c1C2=O)C[C@@](O)(C(C)=O)C[C@@H]3O[C@H]1C[C@H](N)[C@H](O)[C@H](C)O1 ?
Tg IFNy HTS: -71.7!

How did C(=C\c1cccc(N2CCNCC2)n1)/c1ccccc1 do in these assays?
Tg IFNy HTS: -78

Results for COc1cc2c(cc1OC)-c1nnc(C)n1C(C)(C)C2 ?
Tg IFNy HTS: inactive

Results for Cc1nc(-c2ccccc2)sc1CCNC(=O)C(=O)Nc1cc(F)ccc1F ?
Tg IFNy HTS: inactive

Results for O=C(Cc1ccc(F)cc1)N1CCC2(CC1)Nc1ccc(Cl)cc1-n1cccc12 ?
Tg IFNy HTS: inactive

How did Fc1ccc(CNc2nc(-c3ccc(Cl)cc3)nc3ccccc23)cc1 do in these assays?
Tg IFNy HTS: inactive

What do the screens show for `COCC1COCCC12CCN(C(=O)c1ccn(C)n1)CC2` (centres undefined)?
Tg IFNy HTS: inactive

Results for COc1ccc2c3c([nH]c2c1)C1(NCC3)C(=O)Nc2ccccc21 (centres undefined) ?
Tg IFNy HTS: inactive

How did COc1cc(N2CCO[C@H]3[C@@H](Oc4ncccc4F)CC[C@H]32)ncn1 do in these assays?
Tg IFNy HTS: inactive

Results for CN(CCC(=O)Nc1cccc(N2CCCCS2(=O)=O)c1)c1ccc(F)cc1 ?
Tg IFNy HTS: inactive

How did Cc1cc(F)ccc1NC(=O)c1c(O)c2cccnc2n(-c2ccccc2)c1=O do in these assays?
Tg IFNy HTS: inactive

How did CCC(=O)N1CCc2cc(C(=O)O)c(-c3ccncc3)nc2CC1 do in these assays?
Tg IFNy HTS: inactive

What do the screens show for `Cc1cccc(Nc2nc(C(=O)Nc3c(C)cccc3C)nc3ccccc23)c1`?
Tg IFNy HTS: -70.1

How did Cc1ccccc1NC(=O)c1nnn(Cc2nc(-c3ccc(Cl)cc3)oc2C)c1C do in these assays?
Tg IFNy HTS: inactive

Results for Cc1cccc(-c2nnc(-c3nc(N(C)Cc4ccccc4)c4ccccc4n3)o2)c1 ?
Tg IFNy HTS: inactive

What do the screens show for `CN(C)C(=O)CC1CC2(CCN(C(=O)N3CCCC3)CC2)Oc2ccccc21` (centres undefined)?
Tg IFNy HTS: inactive

How did COc1ccc(-c2nc3c(s2)CN(S(=O)(=O)c2ccc(C)cc2)CC3)cc1OC do in these assays?
Tg IFNy HTS: -87

How did COc1cccc(S(=O)(=O)Nc2ccc3c(c2)C(=O)N(C)C[C@H](OC)[C@@H](C)CN(Cc2ccccc2F)[C@H](C)CO3)c1 do in these assays?
Tg IFNy HTS: inactive

How did CSc1ccc(C2c3[nH]c4ccccc4c3CCN2C(=O)c2ccc(Cl)cc2)cc1 (centres undefined) do in these assays?
Tg IFNy HTS: inactive

What do the screens show for `CCOc1ncnc2c1CCN(c1cc(C(F)(F)F)ncn1)CC2`?
Tg IFNy HTS: inactive

What do the screens show for `Cc1cc(C)n(-c2ccc(CCC(=O)Nc3nc(-c4ccccn4)cs3)cc2)n1`?
Tg IFNy HTS: -98

What do the screens show for `CCOCC(=O)NCC1Cn2nnc(-c3cnn(C)c3)c2CO1` (centres undefined)?
Tg IFNy HTS: inactive

What do the screens show for `O=C(c1ccc2onc(-c3csc(-c4ccccc4)n3)c2c1)C1CC1`?
Tg IFNy HTS: inactive

What do the screens show for `N#Cc1ccc(OCc2ccc(C(F)(F)F)cc2)cc1`?
Tg IFNy HTS: -81.3

Results for CC1CCN(S(=O)(=O)c2ccc3c(c2)CCC(=O)N3CC(=O)Nc2ccc(F)c(F)c2)CC1 ?
Tg IFNy HTS: inactive

How did COc1ccccc1C1CCCN1CC(=O)Nc1nonc1C (centres undefined) do in these assays?
Tg IFNy HTS: inactive

Results for CCCCN(C)C(=O)c1cc(-c2cnc(-c3ccccc3)nc2)cn1C ?
Tg IFNy HTS: inactive

How did C1=C(Cc2nc(-c3ccccc3)nn2-c2ccccn2)CCNC1 do in these assays?
Tg IFNy HTS: inactive

What do the screens show for `CO/N=C1\CC(C)(C)Cc2c(-c3ccn(C(=O)c4cccs4)n3)sc(SC)c21`?
Tg IFNy HTS: -76.2
